Rows were chosen to be rich in hits. Some 21% of all compounds tested hit in one or more screens of this group.
Cycloheximide cs: affects cycloheximide protein synthesis inhibition readout, counter-screen; cell reporter, cycloheximide protein synthesis inhibition counterscreen; max response, %; actives 12% (n = 300,000); in the data active = max response mostly above about 13%, no sharp cut-off; inactive = mostly below about 14%; note: read at 38.3 µM for the half of the compounds with a filed dose; 0% is about no effect
Pf growth 48h: inhibits P. falciparum growth in the first generation, 48 h. P. falciparum luciferase growth in erythrocytes, 48 h. Potency, µM (highest dose often 28.7 µM), for the others: top-dose activity change, negative = inhibition, most hits filed as inhibitors. actives 5.9% (n = 310,000); note: potency is the fitted concentration of half-maximal effect; % is set by controls: 0 for no effect and ±100 for the full control effect
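Read-out is firefly luciferase luminescence from an integrated reporter in P. falciparum, so falling signal marks reduced parasite growth. Infected erythrocytes were at 2% hematocrit and 0.1% parasitemia (final) in Albumax-supplemented RPMI 1640.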
Pf growth 96h: inhibits malaria parasite growth, 96 h; Potency, µM (top dose mostly 28.7 µM), for the others: top-dose activity change, negative = inhibition, most hits filed as inhibitors; P. falciparum luciferase reporter growth, 96 h; AID 504834; actives 6.9% (n = 320,000); note: potency is the fitted concentration of half-maximal effect; % is set by controls: 0 for no effect and ±100 for the full control effect
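Parasite growth measured via integrated firefly luciferase reporter in P. falciparum. Infected erythrocytes at 2% hematocrit, 0.05% parasitemia final were treated 96 hours at 37 C under 5% CO2, and luminescence was read.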
Shiga inhibitor: inhibitors of Shiga toxin in Vero cells; Vero cells, Shiga toxin protein synthesis inhibition reporter; AID 2315; inhibition, % at 38.7 µM; actives 9.2% (n = 290,000); in the data active = inhibition mostly above about 28%, no sharp cut-off; inactive = mostly below about 43%; note: 0% is about no effect
NS1 inh: influenza NS1 inhibition | Potency, µM (highest dose often 46.1 µM), for inactives: at the top dose activity, positive = more growth | actives 0.4% (n = 270,000); calls by dose curve; note: potency is the fitted concentration of half-maximal effect; actives are rising curves; nearly all actives have a fitted effect of over 50% in size
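Growth recovery, yeast-based: influenza A NS1 expressed in S. cerevisiae causes slow growth, and suppressors are detected by OD600. The parent strain without NS1 is used as positive control.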
* marks the source's active call; other numbers are inactive results; i = inactive; ? = inconclusive; · = not tested or not shown; + = active, no number; [ ] = remark or other dose. Unless noted, calls come from the whole dose curve; as a rule, active = well fitted inhibition curve with a large enough effect; inconclusive = small, poorly fitted or top-dose-only effect, or another doubt; inactive = no such curve, though single readings can be large or run the other way.

SMILES | Cycloheximide cs | Pf growth 48h | Pf growth 96h | Shiga inhibitor | NS1 inh
CC(=O)N1N=C(c2ccccc2)CC1c1cn(Cc2ccccc2)c2ccccc12 (stereo unspecified) | -2.1 | ? | ? | -2.8 | 16.5%
c1ccc2c(c1)Nc1ccccc1S2 | 0.3 | 12µM* | 4.78µM* | 8.4 | -1.9%
Cc1cccc(NC(=O)CSc2nc3ccccc3c(=O)n2C)c1 | -1.3 | 14.7µM* | ? | 1.8 | -40.9%
COc1cccc(Oc2cn[nH]c2-c2ccc(OCC(=O)NN)cc2O)c1 | -3.6 | ? | ? | -6.9 | 17.1%
CCC(=O)Nc1ccc(C(=O)CSc2nnc(-c3ccc(NS(C)(=O)=O)cc3)n2C)cc1OC | 7.3 | -19.2% | 0.465µM* | -14.5 | 2.7%
COc1ccc(CC(=O)NCC(C)(C)N2CCOCC2)cc1 | -0.4 | 17.3% | 30.2% | 0.4 | 0.3%
C/C(=N/Nc1ccc(C(=O)O)cc1)c1ccc(O)c(O)c1O | 51.5* | 107.4% | ? | 83.7* | -10.4%
COc1ccc(N2CCN(C(=O)CCS(=O)(=O)c3ccc4c(c3)CCN4C(=O)C3CC3)CC2)cc1 | 6.9 | -20.4% | ? | 5.7 | -9.7%
Cc1ccc(N2C(=O)C(CN(C)C)C2c2ccccc2)cc1 (stereo unspecified) | -4.3 | ? | ? | -7.0 | 6.3%
CC(C)Nc1nc(-c2cccnc2)nc(-c2ccc(Cl)cc2)c1C#N | -8.3 | -0.2%[0.00184 µM] | 2.33µM* | -13.2 | -0.9%
CN(C)c1nc(-c2cccnc2)nc(-c2ccccc2)c1C#N | -1.3 | ? | ? | -6.5 | 3.4%
Fc1ccc(/C=N/Nc2cc(N3CCOCC3)ncn2)cc1 | 8.9 | 77.3% | ? | -3.7 | 12.2%
NC(=O)COc1ccc2oc(-c3ccccc3)cc(=O)c2c1 | 27.4* | 123.5% | 27.0%[5.75 µM] | 69.2* | ·
COc1ccc(/C=C2\SC(=O)N(CC(=O)Nc3cccc(C)c3)C2=O)cc1O | 1.3 | ? | ? | -10.1 | 23.4%
CO/N=C(/CS(=O)(=O)Cc1ccccc1Cl)c1ccc(Cl)cc1Cl | 1.0 | ? | ? | -8.7 | -16.2%
CCc1[nH]nc(C(=O)N2CCCC(CCC(=O)N3CCN(c4ccccn4)CC3)C2)c1C (stereo unspecified) | 13.5* | ? | 9.3% | 33.9 | 7.6%
CCc1ccc(/C=N/NC(=O)c2c[nH]c3ccccc23)s1 | 49.1* | 25.0% | ? | 90.8* | -27.5%
COc1cc(OC)c(N(C)S(=O)(=O)c2cccc(C(=O)NC3=NCCS3)c2)cc1Cl | -2.5 | 10.4µM* | ? | 8.4 | 8.1%
Cc1ccc(CN=C(Nc2ccccc2)NC2CCCCC2)cc1 | -3.1 | 10.4µM* | ? | 6.6 | -0.5%
CCCn1c(SCC(=O)N2CCN(C(=O)c3ccco3)CC2)nc2ccccc2c1=O | -1.4 | -28.2% | -5.5% | -1.9 | ·
O=C(CSc1nnc(Nc2ccccc2F)s1)Nc1cccc(S(=O)(=O)N2CCCCC2)c1 | 42.0* | 22.0% | ? | 74.6* | 25.0%
Cc1cccc(N2CCN(C(=O)CN3C(=O)NC(C)(C4CC4)C3=O)CC2)c1C (stereo unspecified) | · | ? | 30.5% | · | ·
COc1ccc(CCNC(=O)CN2c3cccc4cccc(c34)S2(=O)=O)cc1 | · | -21.4% | 0.5% | · | ·
Cc1ccc(Nc2nc(C)c(CCC(C)C)c(=O)[nH]2)cc1 | 15.4 | ? | 16.6% | 3.9 | 9.3%
COc1ccc(C(=O)Cn2ccsc2=NC(C)=O)cc1 | 7.4 | 43.4% | 89.5% | -5.0 | ·
SMILES | Cycloheximide cs | Pf growth 48h | Pf growth 96h | Shiga inhibitor | NS1 inh
CCc1ccccc1NC(=S)N(CCN(C)C)Cc1cccs1 | -2.4 | 1.6% | ? | -17.4 | ·
CCOc1ccc(/C(C)=N/NC(=O)Cn2nc([N+](=O)[O-])cc2C)cc1 | -1.7 | 8.5% | -0.9% | -1.3 | 1.0%
Clc1ccc(SCCOCCN2CCCCCC2)cc1 | -1.3 | ? | ? | · | -17.4%
CC(=O)c1ccc(NC(=S)NNC(=O)NC2CCCCC2)cc1 | 20.5* | 15.9% | 21.9% | 58.8 | ·
CCN(Cc1ccccc1)S(=O)(=O)c1c(C)[nH]c(C)c1C(=O)N1CCCC1 | -5.6 | -5.0% | ? | -14.1 | -2.7%
COc1cccc2sc(N(CCN(C)C)C(=O)/C=C/c3cccs3)nc12 | -14.4 | -28.2% | ? | -28.3 | ·
CC(C)(C)C1CCC(=NNC(=O)CN(c2ccccc2)S(C)(=O)=O)CC1 (stereo unspecified) | 43.0* | 6.3% | 1.5% | 89.9* | 8.2%
COC(=O)c1c(NC(=O)C2CCCCC2)sc2c1CCN(C(C)C)C2 | -1.4 | ? | ? | -6.4 | -0.7%
CSc1nnc(Cn2c(=O)sc3ccccc32)n1C | 1.6 | -2.6% | ? | 10.5 | -2.1%
C/C(=N\Nc1ccc(S(N)(=O)=O)cc1[N+](=O)[O-])c1cccnc1 | -7.1 | 22.3% | -3.1% | 2.4 | 3.4%
CCCN(c1ccc(C(=O)OC)cc1)S(=O)(=O)c1ccccc1 | -2.6 | 5.6% | 14.7% | 26.1 | ·
COc1cc(/C=C2\NC(=S)N(C)C2=O)ccc1O | 11.1 | -7.8% | -13.8% | 35.5 | 8.7%
O=C(O)C(Cc1ccc2c(c1)oc1ccccc12)NCP(=O)(O)O (stereo unspecified) | 10.2 | · | · | -13.4 | ·
Cc1ccc2c(COC(=O)c3ccccc3Br)cc(=O)oc2c1 | 34.0* | 61.9% | 74.0% | 98.3* | -14.1%
Nc1nc(NCC2CCCO2)nc(Nc2ccccc2)c1[N+](=O)[O-] (stereo unspecified) | -2.5 | 10.4µM* | ? | -2.5 | 5.0%
CC(=O)Nc1ccc(Br)cc1C(=O)C(=O)O | 1.3 | 10.6% | -8.7% | -5.9 | -7.1%
COc1cccc(N2C(=O)CC(NNC(=O)c3cccs3)C2=O)c1 (stereo unspecified) | 19.0* | 18.7% | 37.7% | 43.1* | 16.6%
CN(C(=S)Nc1ccccc1F)C1(c2ccccc2Cl)CCCCC1=O (stereo unspecified) | -1.7 | 10.4µM* | ? | -10.4 | 6.0%
COc1ccccc1C(=O)N=Nc1c(O)[nH]c2ccc([N+](=O)[O-])cc12 | 12.7 | 10.4µM* | ? | 30.1 | ·
Cc1ccc(CNC2=NCCS2)cc1 | 17.4* | ? | 3.29µM* | 80.6 | 1.7%
CCOC(=O)c1ccccc1NC(=O)CN(c1ccccc1)S(=O)(=O)N(C)C | 11.1 | 3.29µM* | · | 19.2 | -37.2%
Cc1ccccc1Nc1nnc(SCc2cc([N+](=O)[O-])cc3c2OCOC3)s1 | 6.3 | · | 4.65µM* | -4.8 | -0.3%
NS(=O)(=O)c1ccc(Nc2nc(-c3cccc([N+](=O)[O-])c3)cs2)cc1 | 4.9 | -12.5% | ? | 14.4 | ·
CCCCC(=O)NC(c1ccco1)c1c(O)ccc2ccccc12 (stereo unspecified) | -0.5 | 11.7µM* | ? | 13.1 | 4.6%
Cc1cc(C)c2oc(=O)cc(CN3CCN(Cc4ccccc4)CC3)c2c1 | 9.3 | 11.7µM* | ? | -6.9 | -1.3%
COc1ccc(/C=C2\SC(=S)N(CCCC(=O)N3CCN(C)CC3)C2=O)cc1 | 0.5 | ? | ? | -2.8 | -8.8%
COC(=O)CSc1nc(NC#N)nc(NC(C)C)n1 | 1.8 | 25.7% | 48.5% | -3.8 | 1.0%
COc1ccccc1[C@@H]1C(c2ccc(F)cc2)=NN(c2ccc(Br)cc2)[C@H]1C(=O)N1CCOC1=O | -2.3 | · | · | i | ·
c1ccc(-c2onc3cc4c(cc23)OCCO4)cc1 | 34.9* | 165.8% | 39.2% | + | -73.0%

Screening results as filed in PubChem BioAssay.
